Activity calls are given as the source filed them. Unless noted, the rule behind the calls is not given here.
Experiments:
[1] = stimulators of nuclear beta-catenin in C2C12, primary screen, imaging, WNT3A-conditioned medium, mouse C2C12, NPC library (AID 1117326; in the data active = nuclear beta-catenin stimulation mostly above about 4.2%, no sharp cut-off; inactive = mostly below about 10%); settings: stronger effect = higher value
[2] = stimulators of insulin release from INS-1E, primary screen, cell-based, 5 mM glucose, NPC library (AID 1117329;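 active = compound raises insulin release from rat beta cells at 5 mM glucose, no numeric limit stated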); settings: rat INS-1E insulin secretion, at 10 µM, stronger effect = higher value
[3] = growth inhibition of GSK3B-pretreated HCT116 cells – cell-based, CellTiter-Glo, 0.2 to 20 µM (AID 1117336;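 active = compounds lowering colon cancer cell viability after pretreatment blocking the GSK3B kinase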); settings: HCT116 viability after GSK3B inhibitor, at 20 µM, stronger effect = higher value
[4] = inhibition of endothelial tube formation, primary screen, imaging, VEGF stimulated, CD31 staining, tube area, NPC library (AID 1117340;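 active = compound that reduces growth-factor-driven endothelial tube area in a mixed cell culture, no cutoff stated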); settings: VEGF-stimulated ADSC/ECFC co-culture, at 10 µM, stronger effect = higher value
[5] = glucagon-like peptide 1 release enhancers, primary assay, NCI-H716 cell line, NPC library (AID 1117341;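 active = compound raises GLP1 secretion from the human gut endocrine cells, with no numeric limit stated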); settings: NCI-H716 cells, at 10 µM, stronger effect = higher value
[6] = HCT116 colon cancer cell growth inhibition, primary screen, CellTiter-Glo luminescence, NPC library (AID 1117342;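 active = compounds that lower survival of HCT116 colon cancer cells in the luminescence readout, no numeric limit stated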); settings: at 20 µM (top of the series)
[7] = CellTiter-Glo luminescent readout of SW480 viability loss, NPC library primary (AID 1117343;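 active = compounds that lower viability of the colon cancer cells in the luminescence readout, with no numeric limit stated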); settings: CellTiter-Glo luminescence; at 20 µM (top of the series)
[8] = decreased DLD-1 cellular survival, CellTiter-Glo luminescent readout, NPC compound collection, primary HTS (AID 1117346;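 active = compounds that lower survival of DLD-1 colon cancer cells in the luminescence readout, no cutoff given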); settings: DLD-1 viability, CellTiter-Glo luminescence; at 20 µM (top of the series)
[9] = kinase inhibitors against Plasmodium liver-stage infection, cell-based, known kinase inhibitor set, luminescence, hepatoma host viability (AID 624392); settings: Plasmodium liver stage in hepatoma cells, luciferase luminescence, concentration not given here; liver cell % of control: measured here: host liver cell viability; parasite % of control: stronger effect = lower value;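 note: infected cells incubated roughly two days before readout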
[10] = modulators of glucocorticoid suppression of NF-kB, cell-based, luciferase, IL-1B stimulus, dexamethasone (AID 624486); settings: NF-kB luciferase reporter, IL-1B + dexamethasone, luminescence; percent of negative control (+Dex): actives lie on both sides, concentration not given here; z-score: measured here: IL-1B alone, no Dex;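 for percent of negative control (+Dex): 100% = mean signal of vehicle control wells on the plate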
[11] = IRF3 reporter activation in THP-1 macrophages, cell-based, PMA-stimulated THP-1, luminescence (AID 1053176); settings: PMA-differentiated THP-1, IRF3 reporter luminescence; stronger effect = higher value
[12] = kinase inhibitors altering Pseudomonas killing of worms, whole organism (AID 651566);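 note: tested at 14 µM; sign flipped so higher z means a lower ratio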; settings: C. elegans killed by P. aeruginosa, survival ratio
[13] = activators of macrophage pro-inflammatory response, cell-based, murine, luminescence (AID 652131); settings: murine macrophage pro-inflammatory reporter, stronger effect = higher value
[14] = survival rescue of mitochondrial mutant cells in low glucose, primary screen, MELAS cybrids, Rieske KO mouse fibroblasts, CellTiter-Glo (AID 1508586;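 active = mean z-score across replicates of 1.96 or higher in either the MELAS or the Rieske mutant cell line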;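 note: z relative to plate mean and SD of compound and empty wells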)
[15] = MELAS cybrid survival, CellTiter-Glo 48 h, stronger effect = higher value
[16] = Rieske KO mouse fibroblast survival, CellTiter-Glo 72 h

COC(=O)CCC(=O)CN
nuclear beta-catenin stimulation ([1]; at 10 µM): -1.5% (inactive)
nuclear beta-catenin stimulation ([1]; stimulation, at 2 µM): 0.1%
insulin secretion stimulation [2]: 0.4% (inactive)
viability decrease [3]: 0.2% (inactive)
tube area decrease [4]: -14.2% (inactive)
GLP1 secretion stimulation [5]: -0.4% (inactive)
inhibition of viability [6]: 11.6% (inactive)
viability decrease (inhibition) [7]: 24.2% (inactive)
viability decrease (inhibition) [8]: 18.4% (inactive)

Cc1[nH]nc2c1N=C(c1ccccc1Cl)c1cc([N+](=O)[O-])ccc1N2
liver cell % of control [9]: 92.3%
parasite % of control [9]: 32.5% (inactive)
percent of negative control (+Dex) [10]: 104% (inactive)
z-score [10]: -1.15
fraction signal [11]: -0.0135 (inactive)

CS(=O)(=O)CCN(CC#N)Cc1ccc(-c2ccc3ncnc(Nc4ccc(OCc5cccc(F)c5)c(Cl)c4)c3c2)o1
liver cell % of control [9]: 98.1%
parasite % of control [9]: 143% (inactive)
percent of negative control (+Dex) [10]: 82% (inactive)
z-score [10]: -0.4
z-score [12]: 0.225 (inactive)
z-score [13]: 0.25 (inactive)
fraction signal [11]: 0.001 (inactive)
z-score [14, 15]: -0.391 (inactive)
z-score [14, 16]: -0.288

Fc1ccc(-c2ncn(C3CCNCC3)c2-c2ccnc(Oc3ccccc3)n2)cc1
liver cell % of control [9]: 73.1%
parasite % of control [9]: 120% (inactive)
percent of negative control (+Dex) [10]: 102% (inactive)
z-score [10]: 0.6
z-score [12]: 0.255 (inactive)
z-score [13]: 0.32 (inactive)
fraction signal [11]: -0.004 (inactive)
z-score [14, 15]: -0.224 (inactive)
z-score [14, 16]: -0.286

COc1ccc2nc(NC(=O)Nc3ccccc3)sc2c1
nuclear beta-catenin stimulation ([1]; at 10 µM): 0.5% (inactive)
nuclear beta-catenin stimulation ([1]; stimulation, at 2 µM): 0%
insulin secretion stimulation [2]: 1.3% (inactive)
viability decrease [3]: 11.7% (inactive)
tube area decrease [4]: 2.4% (inactive)
GLP1 secretion stimulation [5]: -1.4% (inactive)
inhibition of viability [6]: 43% (inactive)
viability decrease (inhibition) [7]: -1.6% (inactive)
viability decrease (inhibition) [8]: 24% (inactive)

COc1ccc2ncn(-c3cc(O[C@H](C)c4ccccc4Cl)c(C(N)=O)s3)c2c1
liver cell % of control [9]: 108%
parasite % of control [9]: 124% (inactive)
percent of negative control (+Dex) [10]: 77.5% (inactive)
z-score [10]: -2.52
z-score [12]: 0.63 (inactive)
z-score [13]: -1.39 (inactive)
fraction signal [11]: -0.0045 (inactive)
z-score [14, 15]: -0.983 (inactive)
z-score [14, 16]: 0.0827

CC(C)(C)C1CCC(CC2=C(O)c3ccccc3C(=O)C2=O)CC1 (centres undefined)
nuclear beta-catenin stimulation ([1]; at 10 µM): 2% (inactive)
nuclear beta-catenin stimulation ([1]; stimulation, at 2 µM): -0.5%
insulin secretion stimulation [2]: -0.2% (inactive)
viability decrease [3]: 110% (active)
tube area decrease [4]: 109% (active)
GLP1 secretion stimulation [5]: 5.8% (inactive)
inhibition of viability [6]: 106% (active)
viability decrease (inhibition) [7]: 140% (active)
viability decrease (inhibition) [8]: 98.4% (active)

CCS(=O)(=O)c1ccc(OC)c(Nc2ncc(-c3cccc(F)c3)o2)c1
liver cell % of control [9]: 140%
parasite % of control [9]: 19.6% (inactive)
percent of negative control (+Dex) [10]: 84.5% (inactive)
z-score [10]: -0.335
z-score [12]: -0.615 (inactive)
z-score [13]: -0.303 (inactive)
fraction signal [11]: -0.0005 (inactive)
z-score [14, 15]: 1.69 (inactive)
z-score [14, 16]: -0.478

N#Cc1c(NC(=O)c2cccc3ccccc23)sc2c1CCCN2C(=O)C1CC1
liver cell % of control [9]: 190%
parasite % of control [9]: 15.9% (inactive)
percent of negative control (+Dex) [10]: 106% (inactive)
z-score [10]: -0.12
z-score [12]: -0.17 (inactive)
z-score [13]: -0.734 (inactive)
fraction signal [11]: 0.002 (inactive)
z-score [14, 15]: -0.726 (inactive)
z-score [14, 16]: -0.0978

CC(C)C[C@@H]1[C@H](c2ccccc2)OC(=O)N1CCCN1CCCCCC1
nuclear beta-catenin stimulation ([1]; at 10 µM): 1.3% (inactive)
nuclear beta-catenin stimulation ([1]; stimulation, at 2 µM): 1.6%
insulin secretion stimulation [2]: 15% (inactive)
viability decrease [3]: 21.1% (inactive)
tube area decrease [4]: 8% (inactive)
GLP1 secretion stimulation [5]: 5.9% (inactive)
inhibition of viability [6]: 56.3% (active)
viability decrease (inhibition) [7]: 19.9% (inactive)
viability decrease (inhibition) [8]: 18.3% (inactive)

CS(=O)(=O)CCNCc1ccc(-c2ccc3ncnc(Nc4ccc(OCc5ccccc5)c(Br)c4)c3c2)o1
liver cell % of control [9]: 107%
parasite % of control [9]: 127% (inactive)
percent of negative control (+Dex) [10]: 82% (inactive)
z-score [10]: -0.54
z-score [12]: 0.135 (inactive)
z-score [13]: 2.09 (inactive)
fraction signal [11]: 0.0015 (inactive)
z-score [14, 15]: 0.203 (inactive)
z-score [14, 16]: -0.567

O=C(O)c1ccc(Oc2nccc(-c3c(-c4ccc(F)cc4)ncn3C3CCNCC3)n2)cc1
liver cell % of control [9]: 104%
parasite % of control [9]: 117% (inactive)
percent of negative control (+Dex) [10]: 97% (inactive)
z-score [10]: -0.04
z-score [12]: -0.625 (inactive)
z-score [13]: 0.424 (inactive)
fraction signal [11]: 0.0015 (inactive)
z-score [14, 15]: -0.0801 (inactive)
z-score [14, 16]: -0.396
